Not all results are given here.
aSyn UTR act = Activators working through SNCA 5'UTR binding (MLPCN). alpha-synuclein 5'UTR reporter, activators screen. activity score, % (tested at 7.5 µM), hits read low. actives 7.1% (n = 300,000). AID 1814; in the data active = activity score below about -60%
* = called active by the depositor.

SMILES | aSyn UTR act
COc1ccc(-c2csc(Nc3ccc(S(N)(=O)=O)cc3)n2)cc1OC | 62
COc1ccc(NC(=O)c2cc(CN3C(=O)c4ccccc4C3=O)ccc2OC)cn1 | -86*
CCC(=NCc1ccccc1)c1c(C(F)(F)F)[nH]n(-c2nc3ccccc3s2)c1=O | -111*
COc1ccc(C(=O)NC(=S)NC(C)(C)C)cc1Br | -158*
CC(C)=CCc1c(O)cc2c(=O)c3ccc(O)cc3oc2c1O | -141*
C=CCSc1nn2c(=O)c3ccccc3nc2s1 | -119*
Cc1ccc(NC(=O)CSc2ccccc2NC(=O)c2ccccc2)cc1Cl | -78*
Cc1ccc(OCCNC(=O)c2ccc(C)cc2)cc1 | -148*
O=C1c2cccc3c(O)ccc(c23)C(=O)N1c1ccc(Cl)cc1 | -141*
COC(=O)c1ccsc1NC(=O)CCc1ccccc1 | -109*
COc1ccc(OC(=O)c2ccc(Cl)cc2)c(C(C)=O)c1 | -78*
Cc1ncoc1C(=O)Nc1cccc(Cl)c1 | -92*
Cn1c(NC(=O)c2cccnc2)nc2ccccc21 | -101*
COc1ccc(-c2nnc(SCC(=O)c3cccs3)o2)cc1 | -140*
COc1ccccc1CC(=O)Nc1nc(-c2ccc(F)c(F)c2)cs1 | -83*
CC(C)CC(=O)Nc1ccc(-c2cn3cccnc3n2)cc1 | -80*
CCN1C(=S)SC(=O)C1=C1C=C(C)N(Cc2ccco2)C(C)=C1 | -132*
Cc1ccc(NC(=O)c2ccc(Br)o2)cc1S(=O)(=O)N(C)C | -125*
O=C(Nc1nnc(Cc2ccccc2F)s1)Nc1ccccc1F | -99*
CCC(=O)Nc1ccc(NC(=O)C23CC4CC(CC(C4)C2)C3)cn1 | -94*
Cc1cccc(NC(=O)c2ccc3c(c2)OCCO3)c1C | -113*
N#C/C(=C(/O)c1ccco1)c1nc2ccccc2s1 | -128*
O=C(NCC1CCCO1)c1c(O)c2ccccc2[nH]c1=O (stereo not drawn) | -140*
Cc1ccc(NC(=O)Nc2ccc3c(c2)OCO3)c(Br)c1 | -117*
CC(/C=N/NC(=O)c1cc(-c2ccc(Cl)cc2)nc2ccccc12)=C\c1ccco1 | 85
SMILES | aSyn UTR act
Fc1ccccc1/C=N/Nc1ncnc2nc[nH]c12 | -62*
CN1CCc2c(sc(/N=C/c3cc(Cl)ccc3O)c2C#N)C1 | -157*
Cc1ccc(-c2n[nH]c(Cc3ccccc3)n2)cc1 | -126*
COC(=O)c1ccc(COc2ccc3c(c2)CCC3)o1 | -130*
COC(=O)c1c(C)[nH]c(C(=O)/C=C/c2ccccc2F)c1C | -245*
O=C(Oc1ccc(/C=N/NC(=O)c2ccccn2)cc1)c1cccc(F)c1 | -116*
COC(=O)c1cc(C)ccc1OCc1ccc([N+](=O)[O-])cc1 | -79*
CC(=O)Nc1ccc(/C=C/c2nc3ccccc3o2)cc1 | -128*
O=C(/C=C/c1ccc(Cl)cc1Cl)Nc1ccncc1 | -280*
COc1cc(C)ccc1OCc1cc(C(=O)N2CCCCCCC2)no1 | -62*
CCS(=O)(=O)c1ccc2oc(Nc3cccc(OC)c3)nc2c1 | -145*
N/C(=N\OC(=O)c1ccc(Br)o1)c1cccnc1 | -143*
Cc1ccc(OCc2cc(C(=O)N3CCC(C(O)C(C)C)CC3)no2)cc1C (stereo not drawn) | -80*
COc1cccc(C2=CC(c3cc(OC)ccc3OC)n3nnnc3N2)c1 (stereo not drawn) | -165*
Cn1c(-c2ccc(-c3ccccc3)cc2)c[nH]c1=S | -173*
CC(Cc1ccccc1)NC(=O)c1ccc([N+](=O)[O-])cc1 (stereo not drawn) | -90*
Cc1cc(=O)oc2cc(NC(=O)c3cccc(S(=O)(=O)N(C)C)c3)ccc12 | -112*
O=c1oc2ccccc2cc1-c1csc(NN=C2CCCCC2)n1 | -122*
CCC1SC(=NC(=O)c2ccc(Cl)c(Cl)c2)NC1=O (stereo not drawn) | -76*
Cc1oc2c(c1C(=O)N1CCC(C)CC1)C(=O)c1ccccc1C2=O | 83
CCCCNC(=O)/C=C/c1cccs1 | -86*
O=[N+]([O-])c1cccc(-c2nnc(SCc3cccnc3)o2)c1 | -62*
Cc1nn(-c2ccccc2Cl)c(Cl)c1/C=N/Nc1cccc(C(=O)O)c1 | 103
Cc1cccc(NC(=O)c2cnc3sccn3c2=O)c1 | -74*
C/C(=N\Nc1ccc([N+](=O)[O-])cc1)c1ccco1 | -180*
SMILES | aSyn UTR act
COC(=O)c1ccc2c(=O)[nH]c(CSc3nc(C)cs3)nc2c1 | -94*
CN(C(=O)/C=C/c1ccc2c(c1)OCO2)c1ccccc1 | -89*
COCCCOc1ccnc(CS(=O)c2nc3ccccc3[nH]2)c1C (stereo not drawn) | -111*
COC(=O)C1C(O)=C(C=Nc2ccc3ccccc3c2)C(=O)CC1(C)C (stereo not drawn) | -75*
CCc1cc(C=C(Cl)Cl)oc(=O)c1C | -117*
COc1cc2c(cc1NC(=O)COC(=O)[C@@H](NC(=O)c1ccccc1F)C(C)C)oc1ccccc12 | -85*
O=C1c2ccccc2S(=O)(=O)c2cc(N3CCOCC3)ccc21 | 76
CC(C)OC(=O)c1ccc(NC(=O)CSc2nc3ncccc3[nH]2)cc1 | -62*
C/C(=N\Nc1ncc(Cl)cc1Cl)c1ccccn1 | 101
O=C(c1cccs1)N1CCc2ccccc21 | -157*
CS(=O)(=O)Oc1ccc2c(c1)O/C(=C\C=C\c1ccccc1)C2=O | -81*
Cc1ccc(C(=O)/C=C2\NCC(C)NC2=O)cc1 (stereo not drawn) | 59
S=C(NCCc1ccc(Cl)cc1)NC1CCCCC1 | -111*
CCOc1cc(CNCCCN2CCOCC2)cc(Br)c1OCc1ccccc1Cl | 96
Cc1nc2ccc(N=NC3=C(O)CC(C)(C)CC3=O)cc2s1 | -77*
COc1ccc(S(=O)(=O)n2ccc(-c3ccc4c(c3)CCC(C)(C)O4)n2)cc1 | -103*
CC1(C)CC(=O)c2sc(NC(=O)c3ccco3)nc2C1 | -120*
Cc1ccc(NC(=O)OCc2cc(-c3ccccc3)on2)cc1 | -93*
C=CCn1c(SCc2csc(-c3ccc(Cl)cc3)n2)nnc1-c1ccccc1OC | -64*
COc1ccc(NC(=O)CN(C)C(=O)/C=C/c2ccc(S(=O)(=O)N3CCCCCC3)cc2)cc1 | 59
N/C(=C\C(=O)c1cc(Cl)ccc1O)C(Cl)(Cl)Cl | -80*
O=C(CN1C(=O)c2ccccc2S1(=O)=O)c1ccc2c(c1)OCCO2 | 111
CCCC(=O)Nc1nnc(/C=C/c2ccccc2)s1 | -99*
O=C(Nc1cccc(-c2ccc(N3CCOCC3)nn2)c1)c1ccc([N+](=O)[O-])cc1 | -99*
CCOc1cc(-c2ccccc2)nc(N)n1 | -112*
SMILES | aSyn UTR act
COc1ccc2c(c1)CC/C2=N\OC(=O)c1cccc(C)c1 | -230*
N#C/C(=C/c1ccc(O)c(O)c1)c1nc2ccccc2[nH]1 | -148*
Cc1c(/C(O)=C2\C(=O)C(=O)N(CCN(C)C)C2c2ccco2)cnn1-c1ccccc1 (stereo not drawn) | -78*
CCOC(=O)C(C(=O)OCC)C1OC(=O)c2cc3c(cc21)C(=O)OC3C(C(=O)OCC)C(=O)OCC (stereo not drawn) | -77*
C[C@@H]1CN(C(=O)c2cc(COc3cccc(C(F)(F)F)c3)on2)C[C@H](C)O1 | -138*
NC(=O)COC(=O)c1ccccc1Nc1ccc(SC(F)F)cc1 | -82*
Cc1cc2n(n1)C(c1ccc(N(C)C)cc1)Nc1ccccc1-2 (stereo not drawn) | -156*
Fc1ccc2nc(Nc3nc4c(F)cc(F)cc4s3)sc2c1 | -211*
N#Cc1c(NC(=O)c2ccncc2)sc2c1CCC2 | -66*
COc1cccc(NC(=O)c2ccc(CN3CCc4ccccc4C3)cc2)c1 | -104*
COCCNC(=O)Cc1c(C)c2c(cc(C)c3c(C(C)(C)C)coc32)oc1=O | -116*
Fc1ccccc1N1CCN(c2cnc3ccccc3n2)CC1 | -70*
CCn1c(SCC(=O)Nc2ccc(C(C)=O)cc2)nc2nc3c(cc2c1=O)COC(C)(C)C3 | -83*
CC(=O)Nc1cccc(-c2cn3ccc(C)cc3n2)c1 | -107*
O=C(COc1ccccc1)Nc1ccc(Cl)cc1Cl | -154*
O=C(CCc1ccccc1)Nc1cc2c(cc1Cl)OCCO2 | -135*
CCOC(=O)CNc1c(-c2ccc(OC)cc2)nc2ccc(Cl)cn12 | -127*
